Test results reported in PubChem BioAssay (EPA / NIEHS).
Records with an inconclusive call do not appear. Where a structure was tested more than once in an assay, its records may differ in their call. Active and inactive are the calls of the source. How the source made its calls: active means hit-call score of the fitted dose curve at least 0.9, where 1 is the maximum; inconclusive means response in the unintended direction; inactive means score below 0.9.

How the values were obtained:
[1] = target: Peroxisome proliferator-activated receptor gamma (Homo sapiens) (UniProt P37231); assay: ATG_PPARg_TRANS: Attagene TRANS-FACTORIAL HepG2 Assay for human Peroxisome Proliferator-activated Receptor-gamma (PPARg) (AID 2283007)
Procedure, shortened: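 Chimeric NR-Gal4 transactivation is measured in transiently transfected HepG2 cells by reporter mRNA induction at 24 h. Detection uses RT-PCR with fluorescent labelling and capillary electrophoresis; DMSO defines baseline.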

[2] = target: Nuclear receptor subfamily 1 group I member 2 (Homo sapiens) (UniProt O75469); assay: ATG_PXR_TRANS: Attagene TRANS-FACTORIAL HepG2 Assay for human Pregnane X Receptor (PXR) (AID 2283008)
Procedure, shortened: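 Measures mRNA induction of a GAL4-UAS-driven reporter in human HepG2 cells transiently expressing PXR fused to Gal4, following 24 h treatment. DMSO served as negative control and baseline.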

[3] = target: human RAR-related Orphan Receptor beta (RORb), RORB (gene 6096) (UniProt Q92753); assay: ATG_RORb_TRANS: Attagene TRANS-FACTORIAL HepG2 Assay for human RAR-related Orphan Receptor beta (RORb) (AID 2283010)
Procedure, shortened: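 Readout is reporter-gene mRNA induction, detected as fluorescence after RT-PCR and capillary electrophoresis, fitted for gain of signal against DMSO controls. Transiently transfected HepG2 liver cells carrying GAL4-UAS reporter constructs were treated for 24 hours.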

[4] = target: Retinoic acid receptor RXR-alpha (Homo sapiens) (UniProt P19793); assay: ATG_RXRa_TRANS: Attagene TRANS-FACTORIAL HepG2 Assay for human Retinoid X Receptor alpha (RXRa) (AID 2283012)
Procedure, shortened: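 Transient transfection of human HepG2 with multiple GAL4-UAS reporter constructs; 24 h compound exposure; total RNA isolated, reverse-transcribed, PCR-amplified, 6-FAM labelled, HpaI-cut, resolved by capillary electrophoresis. Positive-direction fit versus DMSO.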

[5] = target: human Retinoid X Receptor beta (RXRb), RXRB (gene 6257) (UniProt P28702); assay: ATG_RXRb_TRANS: Attagene TRANS-FACTORIAL HepG2 Assay for human Retinoid X Receptor beta (RXRb) (AID 2283013)
Procedure, shortened: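 Transfect HepG2 with GAL4-UAS multi-reporter constructs (chimeric NR-Gal4, TRANS format); dose compound 24 h; isolate RNA, RT-PCR, FAM primer extension, HpaI digest; quantify by capillary electrophoresis; positive direction vs DMSO.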

[6] = target: human Retinoic Acid Receptor gamma (RARg), RARG (gene 5916) (UniProt P13631); assay: ATG_RARg_TRANS: Attagene TRANS-FACTORIAL HepG2 Assay for human Retinoic Acid Receptor gamma (RARg) (AID 2283009)
Procedure, shortened: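 Transient transfection of HepG2 with multi-reporter constructs, then 24 h chemical treatment. Total RNA isolated, reverse-transcribed, PCR-amplified, fluorescently labelled and resolved by capillary electrophoresis; activity scored as mRNA induction versus DMSO.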

[7] = target: human Vitamin D Receptor (VDR), VDR (gene 7421) (UniProt P11473); assay: ATG_VDR_TRANS: Attagene TRANS-FACTORIAL HepG2 Assay for human Vitamin D Receptor (VDR) (AID 2283022)
Procedure, shortened: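 RT-PCR/capillary electrophoresis read-out of reporter mRNA induction in transiently transfected HepG2; 24 h dosing; chimeric NR-Gal4 (TRANS format); gain-of-signal fit against DMSO baseline.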

[8] = target: human RAR-related Orphan Receptor gamma (RORg), RORC (gene 6097) (UniProt P51449); assay: ATG_RORg_TRANS: Attagene TRANS-FACTORIAL HepG2 Assay for human RAR-related Orphan Receptor gamma (RORg) (AID 2283011)
Procedure, shortened: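 Transient MRTU transfection of HepG2 (TRANS format, exogenous NR-Gal4 chimera). 24 h dosing. Total RNA → oligo(dT) RT → PCR → 6-FAM labelling → HpaI cut → CE. Gain vs DMSO.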

[9] = target: human Thyroid Receptor alpha (THRa1), THRA (gene 7067) (UniProt P10827); assay: ATG_THRa1_TRANS: Attagene TRANS-FACTORIAL HepG2 Assay for human Thyroid Receptor alpha (THRa1) (AID 2283014)
Procedure, shortened: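 Transient HepG2 transfection, NR-Gal4 chimera driving GAL4-UAS reporters; 24 h compound exposure; total RNA, oligo(dT) RT, PCR, fluorescent primer extension, capillary electrophoresis. Upward direction vs DMSO control.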

Sequence of human RAR-related Orphan Receptor beta (RORb), RORB (gene 6096) (Q92753 whole entry, looked up, the tested form may be a part): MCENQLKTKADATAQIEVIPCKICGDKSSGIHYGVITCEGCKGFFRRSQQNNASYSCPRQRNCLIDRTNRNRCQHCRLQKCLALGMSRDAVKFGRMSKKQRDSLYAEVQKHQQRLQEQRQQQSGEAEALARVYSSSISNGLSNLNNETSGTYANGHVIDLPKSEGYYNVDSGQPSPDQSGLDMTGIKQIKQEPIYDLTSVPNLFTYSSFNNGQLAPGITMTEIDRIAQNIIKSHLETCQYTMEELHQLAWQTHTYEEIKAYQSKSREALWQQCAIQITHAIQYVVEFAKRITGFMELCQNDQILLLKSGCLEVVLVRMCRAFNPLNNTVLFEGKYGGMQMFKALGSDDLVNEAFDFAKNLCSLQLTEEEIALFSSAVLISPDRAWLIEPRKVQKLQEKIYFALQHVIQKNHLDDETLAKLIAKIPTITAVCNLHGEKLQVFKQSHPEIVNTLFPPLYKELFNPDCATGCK
Sequence of Peroxisome proliferator-activated receptor gamma (Homo sapiens) (P37231 whole entry, looked up, the tested form may be a part): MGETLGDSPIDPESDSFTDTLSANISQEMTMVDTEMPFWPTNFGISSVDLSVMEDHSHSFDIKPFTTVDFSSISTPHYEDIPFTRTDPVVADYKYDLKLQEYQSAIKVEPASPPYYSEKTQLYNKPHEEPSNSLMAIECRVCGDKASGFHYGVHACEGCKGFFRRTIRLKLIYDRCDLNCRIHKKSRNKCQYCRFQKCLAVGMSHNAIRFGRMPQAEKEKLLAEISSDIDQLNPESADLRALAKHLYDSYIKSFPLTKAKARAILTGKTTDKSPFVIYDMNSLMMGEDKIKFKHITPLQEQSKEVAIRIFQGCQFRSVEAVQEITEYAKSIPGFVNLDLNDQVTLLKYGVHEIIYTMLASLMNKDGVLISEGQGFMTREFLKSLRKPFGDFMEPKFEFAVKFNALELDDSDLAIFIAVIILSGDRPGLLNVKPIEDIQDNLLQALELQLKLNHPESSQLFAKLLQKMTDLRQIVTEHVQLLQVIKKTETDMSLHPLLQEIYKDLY
Sequence of Nuclear receptor subfamily 1 group I member 2 (Homo sapiens) (O75469 whole entry, looked up, the tested form may be a part): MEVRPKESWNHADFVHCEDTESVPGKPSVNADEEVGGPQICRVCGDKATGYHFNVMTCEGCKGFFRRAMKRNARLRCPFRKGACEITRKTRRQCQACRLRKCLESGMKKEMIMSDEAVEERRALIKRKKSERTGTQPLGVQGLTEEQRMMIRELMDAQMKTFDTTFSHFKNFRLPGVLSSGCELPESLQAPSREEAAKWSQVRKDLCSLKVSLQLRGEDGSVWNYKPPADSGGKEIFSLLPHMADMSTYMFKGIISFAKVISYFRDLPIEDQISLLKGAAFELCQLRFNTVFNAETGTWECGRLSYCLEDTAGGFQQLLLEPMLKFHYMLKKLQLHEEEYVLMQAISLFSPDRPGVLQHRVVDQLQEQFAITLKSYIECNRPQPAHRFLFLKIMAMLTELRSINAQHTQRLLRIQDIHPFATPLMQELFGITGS
Sequence of human Retinoic Acid Receptor gamma (RARg), RARG (gene 5916) (P13631 whole entry, looked up): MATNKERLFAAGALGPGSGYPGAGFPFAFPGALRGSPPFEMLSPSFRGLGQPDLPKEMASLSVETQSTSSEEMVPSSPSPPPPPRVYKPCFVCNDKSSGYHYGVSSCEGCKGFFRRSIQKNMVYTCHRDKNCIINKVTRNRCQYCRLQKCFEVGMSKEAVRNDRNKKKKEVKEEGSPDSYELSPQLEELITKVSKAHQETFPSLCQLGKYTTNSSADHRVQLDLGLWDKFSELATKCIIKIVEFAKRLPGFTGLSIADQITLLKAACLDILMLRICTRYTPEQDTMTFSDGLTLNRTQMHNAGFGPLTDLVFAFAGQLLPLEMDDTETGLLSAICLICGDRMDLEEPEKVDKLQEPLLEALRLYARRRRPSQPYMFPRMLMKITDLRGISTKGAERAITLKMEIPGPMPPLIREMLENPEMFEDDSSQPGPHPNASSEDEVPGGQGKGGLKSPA
Sequence of human Vitamin D Receptor (VDR), VDR (gene 7421) (P11473 whole entry, looked up, the tested form may be a part): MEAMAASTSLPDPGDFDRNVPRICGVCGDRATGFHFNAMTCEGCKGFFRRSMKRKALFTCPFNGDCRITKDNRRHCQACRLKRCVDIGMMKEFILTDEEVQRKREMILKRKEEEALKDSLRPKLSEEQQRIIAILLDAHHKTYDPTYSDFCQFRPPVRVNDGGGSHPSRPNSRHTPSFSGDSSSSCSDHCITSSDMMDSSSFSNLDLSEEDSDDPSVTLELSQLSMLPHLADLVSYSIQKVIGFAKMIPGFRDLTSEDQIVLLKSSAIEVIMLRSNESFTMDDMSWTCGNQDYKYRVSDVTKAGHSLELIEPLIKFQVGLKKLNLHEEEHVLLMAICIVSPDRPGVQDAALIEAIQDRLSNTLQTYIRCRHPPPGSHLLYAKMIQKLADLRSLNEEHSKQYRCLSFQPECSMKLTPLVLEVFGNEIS
Sequence of human RAR-related Orphan Receptor gamma (RORg), RORC (gene 6097) (P51449 whole entry, looked up, the tested form may be a part): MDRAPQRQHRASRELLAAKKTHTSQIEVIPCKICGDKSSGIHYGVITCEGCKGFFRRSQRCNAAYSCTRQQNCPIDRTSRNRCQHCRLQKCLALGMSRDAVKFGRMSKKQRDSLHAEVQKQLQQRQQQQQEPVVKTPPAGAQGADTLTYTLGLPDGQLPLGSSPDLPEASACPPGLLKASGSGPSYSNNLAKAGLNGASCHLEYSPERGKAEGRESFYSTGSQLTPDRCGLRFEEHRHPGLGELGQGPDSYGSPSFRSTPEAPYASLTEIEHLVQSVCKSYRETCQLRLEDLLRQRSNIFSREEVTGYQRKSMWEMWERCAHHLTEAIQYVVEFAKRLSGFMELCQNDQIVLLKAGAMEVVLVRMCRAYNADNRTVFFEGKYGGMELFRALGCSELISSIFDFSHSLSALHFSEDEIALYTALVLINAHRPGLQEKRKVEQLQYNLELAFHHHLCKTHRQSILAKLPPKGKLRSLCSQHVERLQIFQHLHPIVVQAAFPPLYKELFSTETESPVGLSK
Sequence of Retinoic acid receptor RXR-alpha (Homo sapiens) (P19793 whole entry, looked up, the tested form may be a part): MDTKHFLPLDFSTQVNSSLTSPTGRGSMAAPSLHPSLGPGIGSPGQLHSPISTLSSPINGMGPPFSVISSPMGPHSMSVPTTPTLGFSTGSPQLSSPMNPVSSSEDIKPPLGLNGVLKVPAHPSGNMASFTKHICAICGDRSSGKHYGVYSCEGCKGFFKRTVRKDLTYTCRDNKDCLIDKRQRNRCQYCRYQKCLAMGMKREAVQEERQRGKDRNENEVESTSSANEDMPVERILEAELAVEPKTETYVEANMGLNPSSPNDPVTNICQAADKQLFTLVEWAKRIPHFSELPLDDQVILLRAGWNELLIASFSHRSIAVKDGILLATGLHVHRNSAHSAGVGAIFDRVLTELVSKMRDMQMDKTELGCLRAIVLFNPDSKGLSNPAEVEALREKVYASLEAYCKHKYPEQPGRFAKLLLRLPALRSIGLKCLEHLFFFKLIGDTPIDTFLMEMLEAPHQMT
Sequence of human Thyroid Receptor alpha (THRa1), THRA (gene 7067) (P10827 whole entry, looked up, the tested form may be a part): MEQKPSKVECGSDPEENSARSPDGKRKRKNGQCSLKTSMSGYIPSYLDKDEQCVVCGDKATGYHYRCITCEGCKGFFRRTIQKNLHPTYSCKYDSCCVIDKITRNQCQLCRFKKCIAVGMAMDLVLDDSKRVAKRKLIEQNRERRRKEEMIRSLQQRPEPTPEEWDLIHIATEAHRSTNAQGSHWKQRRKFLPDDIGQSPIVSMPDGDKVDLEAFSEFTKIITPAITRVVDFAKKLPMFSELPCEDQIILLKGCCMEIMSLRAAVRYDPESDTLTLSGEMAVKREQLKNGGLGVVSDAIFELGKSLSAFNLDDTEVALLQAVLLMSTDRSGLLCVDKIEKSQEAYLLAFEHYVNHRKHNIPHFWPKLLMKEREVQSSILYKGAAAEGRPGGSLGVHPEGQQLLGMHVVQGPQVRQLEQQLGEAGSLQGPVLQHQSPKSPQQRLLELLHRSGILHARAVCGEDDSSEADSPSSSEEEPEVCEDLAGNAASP
Sequence of human Retinoid X Receptor beta (RXRb), RXRB (gene 6257) (P28702 whole entry, looked up, the tested form may be a part): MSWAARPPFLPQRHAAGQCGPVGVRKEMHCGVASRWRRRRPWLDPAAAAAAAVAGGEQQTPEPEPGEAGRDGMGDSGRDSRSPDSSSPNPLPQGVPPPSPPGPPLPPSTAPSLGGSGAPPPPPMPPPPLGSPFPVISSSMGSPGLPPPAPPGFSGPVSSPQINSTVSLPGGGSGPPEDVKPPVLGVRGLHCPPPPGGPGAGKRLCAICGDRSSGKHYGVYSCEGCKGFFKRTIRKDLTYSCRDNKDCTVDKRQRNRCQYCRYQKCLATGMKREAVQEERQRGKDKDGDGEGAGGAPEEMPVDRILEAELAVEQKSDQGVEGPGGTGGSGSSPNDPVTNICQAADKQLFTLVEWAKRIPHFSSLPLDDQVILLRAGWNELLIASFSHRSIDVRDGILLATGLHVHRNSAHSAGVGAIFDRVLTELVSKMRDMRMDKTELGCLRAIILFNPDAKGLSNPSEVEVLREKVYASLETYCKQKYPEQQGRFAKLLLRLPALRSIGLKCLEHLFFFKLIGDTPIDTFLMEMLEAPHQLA

`Clc1cc(C(Cl)(Cl)Cl)cnc1Cl` was tested, and the outcome [1] was “inactive”, the outcome [2] was “inactive” and the outcome [3] was “inactive”.
With `CCOC(=O)OC1=C(c2cc(C)ccc2C)C(=O)NC12CCC(OC)CC2` (centres undefined) the outcome [1] was “inactive”, the outcome [2] was “inactive” and the outcome [3] was “inactive”. The outcome [4] was “inactive” and the outcome [5] was “inactive”.
For `c1csc(-c2ccc(-c3cccs3)s2)c1`, the AC50 [1] was 1.7 µM (active), the AC50 [2] was 8.5 µM (active) and the outcome [6] was “inactive”. For the same compound, the outcome [3] was “inactive”, the outcome [4] was “inactive” and the outcome [5] was “inactive”. For the same compound, the outcome [7] was “inactive”.
With `Clc1cnc(Oc2ccc(Oc3ncc(Cl)cc3Cl)cc2)c(Cl)c1` the AC50 [1] was 16.7 µM (active), the AC50 [2] was 7.48 µM (active) and the outcome [3] was “inactive”.
For `[F][Sn]([c]1ccccc1)([c]1ccccc1)[c]1ccccc1`, the AC50 [1] was 0.0401 µM (active), the outcome [2] was “inactive” and the AC50 [4] was 0.00404 µM (active). The AC50 [5] was 0.00128 µM (active).
In the case of `CN(N=O)C(N)=O`, the outcome [1] was “inactive”, the outcome [2] was “inactive” and the outcome [6] was “inactive”. For the same compound, the outcome [5] was “inactive”, the outcome [9] was “inactive” and the outcome [7] was “inactive”.
In the case of `O=C(NC(=O)c1c(F)cccc1F)Nc1cc(Cl)c(OC(F)(F)C(F)C(F)(F)F)cc1Cl` (centres undefined), the outcome [1] was “inactive”, the outcome [2] was “inactive” and the outcome [6] was “inactive”. The outcome [3] was “inactive”, the outcome [4] was “inactive” and the outcome [5] was “inactive”. The outcome [9] was “inactive” and the outcome [7] was “inactive”.
With `CC1CC(=O)O1` (centres undefined) the outcome [1] was “inactive”, the outcome [2] was “inactive” and the outcome [8] was “inactive”. For the same compound, the outcome [5] was “inactive” and the outcome [7] was “inactive”.
In the case of `C1CN2CCN1CC2`, the outcome [1] was “inactive”, the outcome [2] was “inactive” and the outcome [3] was “inactive”. The outcome [8] was “inactive”.
`CNC(=O)N(C)c1nc2ccccc2s1` was tested, and the outcome [1] was “inactive”, the AC50 [2] was 52.8 µM (active) and the outcome [3] was “inactive”. The outcome [8] was “inactive”, the outcome [5] was “inactive” and the outcome [9] was “inactive”.
With `Nc1nc(=S)[nH][nH]1` the outcome [1] was “inactive”, the outcome [2] was “inactive” and the outcome [8] was “inactive”. For the same compound, the AC50 [5] was 164 µM (active).
With `CCCCC(CC)C(=O)Cl` (centres undefined) the outcome [1] was “inactive”, the outcome [2] was “inactive” and the outcome [8] was “inactive”.
`O=S(=O)(Oc1ccc(Cl)cc1)c1ccc(Cl)cc1` was tested, and the AC50 [1] was 27.5 µM (active), the AC50 [2] was 4.68 µM (active) and the outcome [3] was “inactive”. The outcome [4] was “inactive”, the outcome [9] was “inactive” and the outcome [7] was “inactive”.
In the case of `COP(=S)(OC)Oc1cc(Cl)c(I)cc1Cl`, the AC50 [1] was 28.3 µM (active), the AC50 [2] was 21.8 µM (active) and the outcome [4] was “inactive”. The AC50 [5] was 38.6 µM (active) and the outcome [9] was “inactive”.
For `CC1(C)[C@H](/C=C2\CCSC2=O)[C@@H]1C(=O)OCc1coc(Cc2ccccc2)c1`, the AC50 [1] was 1.05 µM (active), the AC50 [2] was 0.731 µM (active) and the outcome [3] was “inactive”. For the same compound, the outcome [5] was “inactive”.
For `O=C=Nc1ccc(Cl)cc1`, the outcome [1] was “inactive”, the outcome [2] was “inactive” and the outcome [8] was “inactive”. The outcome [5] was “inactive” and the outcome [7] was “inactive”.
With `CCCCCCCCCCCCCCC(Br)C(=O)O` (centres undefined) the AC50 [1] was 11.4 µM (active), the outcome [2] was “inactive” and the outcome [8] was “inactive”. For the same compound, the AC50 [4] was 26.7 µM (active), the AC50 [5] was 9.18 µM (active) and the outcome [7] was “inactive”.
`CCCSP(=S)(OCC)Oc1ccc(Cl)cc1Cl` (centres undefined) was tested, and the AC50 [1] was 24.3 µM (active), the AC50 [2] was 2.51 µM (active) and the outcome [3] was “inactive”. For the same compound, the outcome [8] was “inactive”, the outcome [4] was “inactive” and the AC50 [5] was 27 µM (active). For the same compound, the outcome [7] was “inactive”.
For `C=C(C)C(=O)OCCCCOC(=O)C(=C)C`, the AC50 [1] was 79.9 µM (active), the outcome [2] was “inactive” and the outcome [6] was “inactive”. For the same compound, the outcome [3] was “inactive”, the outcome [4] was “inactive” and the outcome [5] was “inactive”. The outcome [7] was “inactive”.
With `COC(=O)c1cc(Oc2ccc(Cl)cc2Cl)ccc1[N+](=O)[O-]` the AC50 [1] was 20 µM (active), the AC50 [2] was 13.7 µM (active) and the outcome [6] was “inactive”. For the same compound, the outcome [8] was “inactive”, the outcome [5] was “inactive” and the outcome [7] was “inactive”.
For `Clc1ccc(C(Cl)(Cl)Cl)cn1`, the outcome [1] was “inactive”, the outcome [2] was “inactive” and the outcome [8] was “inactive”. For the same compound, the outcome [5] was “inactive” and the outcome [9] was “inactive”.
In the case of `CCCCOP(=O)(CCCC)OCCCC`, the AC50 [1] was 38.4 µM (active), the AC50 [2] was 8.52 µM (active) and the outcome [3] was “inactive”. The outcome [4] was “inactive”, the outcome [9] was “inactive” and the outcome [7] was “inactive”.
In the case of `Fc1cccc(Cl)c1CCl`, the AC50 [1] was 4.39 µM (active), the outcome [2] was “inactive” and the outcome [3] was “inactive”. The outcome [8] was “inactive” and the outcome [5] was “inactive”.
With `CC(c1ccc(O)cc1)c1ccc(O)cc1` the outcome [1] was “inactive”, the AC50 [2] was 27.7 µM (active) and the outcome [6] was “inactive”. For the same compound, the outcome [4] was “inactive” and the outcome [9] was “inactive”.
In the case of `COCCl`, the outcome [1] was “inactive”, the outcome [2] was “inactive” and the outcome [8] was “inactive”. For the same compound, the outcome [4] was “inactive” and the outcome [7] was “inactive”.
In the case of `O=C(CBr)c1ccc(O)cc1`, the outcome [1] was “inactive”, the outcome [2] was “inactive” and the outcome [8] was “inactive”. The outcome [7] was “inactive”.
`CCC[CH2][Sn]([CH2]CCC)([CH2]CCC)[CH2]CCC` was tested, and the AC50 [1] was 3.29 µM (active), the AC50 [2] was 9.24 µM (active) and the outcome [6] was “inactive”. The AC50 [5] was 0.0334 µM (active) and the outcome [9] was “inactive”.
For `C=CCN=C=S`, the outcome [1] was “inactive”, the outcome [2] was “inactive” and the outcome [3] was “inactive”. The outcome [5] was “inactive”, the outcome [9] was “inactive” and the outcome [7] was “inactive”.
In the case of `C=C(C)C(=O)OCC(CC)CCCC` (centres undefined), the outcome [1] was “inactive”, the outcome [2] was “inactive” and the outcome [4] was “inactive”. For the same compound, the outcome [5] was “inactive”, the outcome [9] was “inactive” and the outcome [7] was “inactive”.
In the case of `CCCCCCCCBr`, the outcome [1] was “inactive”, the outcome [4] was “inactive” and the outcome [5] was “inactive”. The outcome [7] was “inactive”.
`COc1ccc([N+](=O)[O-])cc1O` was tested, and the outcome [1] was “inactive”, the outcome [6] was “inactive” and the outcome [3] was “inactive”. For the same compound, the outcome [5] was “inactive” and the outcome [9] was “inactive”.
